# Test results reported in the supplement of paper PMC9135407.
# Values joined by “and” are separate entries in the source; they are usually repeats but may differ in a detail not shown here. Identical values can stand only once. Counter-ions that a name gives are not always drawn. Screen size: about 5,800 compounds; about 620 (11%) showed activity. The full list was thinned out, with actives kept by preference. Unmarked numbers belong to inactive results.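 How the source made its calls: active = score above a cut-off or among the top three wells of a plate; in these data no inactive exceeds 0.85.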
# Test system: primary human hepatic stellate cells (donor 1)
# Assay: scaled lipid accumulation score (0 = DMSO-like, 1 = nortriptyline-like); higher = stronger HSC inactivation (lipid re-accumulation), active = hit call of the paper
# Settings: 48 h
# Procedure: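 Primary lipid accumulation screen in primary human hepatic stellate cell myofibroblasts (donor 1, passage 8) in 384-well plates. 100 nL of library compound was pin-transferred into 30 µL medium in duplicate, and cells were treated for 48 h. The 'Scaled' score combines distance from plate baseline, toxicity and reproducibility penalties, and is normalised to nortriptyline (positive) and DMSO (negative) controls on each plate. A hit is defined as scaled >0.85 or among the top 3 wells per plate.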
# [1] = library stock concentration: 10 mM
# [2] = library stock concentration: 1 mM
# [3] = library stock concentration: 3.33 mM
# [4] = library stock concentration: 80 uM
# [5] = library stock concentration: 400 uM
# [6] = library stock concentration: 2 mM
# [7] = library stock concentration: 8.6 mM
compound,measurement,setting,value
CCCN(CCC)C1CCc2cccc(O)c2C1 (stereo not drawn),scaled lipid accumulation score,[1],≤ -0.07
CCCN(CCC)C1CCc2cccc(O)c2C1 (stereo not drawn) [8-Hydroxy-DPAT hydrobromide],scaled lipid accumulation score,[1],0.055
O=C(O)CCC(CP(=O)(O)O)C(=O)O (stereo not drawn) [PMPA (NAALADase inhibitor)],scaled lipid accumulation score,[1],≤ -0.006
CCCCC/C=C\C/C=C\C/C=C\C/C=C\CCCC(=O)NCCCC(=O)O [N-Arachidonoyl-.gamma.-Aminobutyric Acid],scaled lipid accumulation score,[2],0.032
CCN1C[C@]2(COC)CC[C@H](OC)[C@]34C5C[C@@H]6[C@@H](OC)C[C@@]7(OCO[C@@]7(C13)[C@@H](O)C24)C5[C@H]6OC (stereo partly drawn) [Delcorine],scaled lipid accumulation score,,≤ 0
CN(C)C(=S)SSC(=S)N(C)C [Thiram] [listing 1 of 2 here],scaled lipid accumulation score,library stock concentration: 8.3 mM,0.965 (active)
CN(C)C(=S)SSC(=S)N(C)C [Thiram] [listing 2 of 2 here],scaled lipid accumulation score,[1],0.163
"Ic1ccccc1CNC1C2CCN(CC2)C1C(c1ccccc1)c1ccccc1 [L-703,606 oxalate salt hydrate]",scaled lipid accumulation score,[1],0.063
CN1CCC(c2ccc(F)cc2)C(COc2ccc3c(c2)OCO3)C1 (stereo not drawn),scaled lipid accumulation score,library stock concentration: 9.7 mM,0.664
CCCCCC(/C=C/C=O)OO (stereo not drawn) [4-hydroperoxy 2-Nonenal],scaled lipid accumulation score,[2],0.019
"COC(=O)[C@]1(O)C[C@@H]2O[C@@]1(C)n1c3ccccc3c3c4c(c5c6ccccc6n2c5c31)C(=O)NC4 [K-252a, Nocardiopsis sp.]",scaled lipid accumulation score,[3],0.362
O=C1NC(=O)c2c1c1c3ccccc3n3c1c1c2c2ccccc2n1[C@H]1CC[C@@H]3O1,scaled lipid accumulation score,[3],0.338
O=C1NC(=O)c2c1c1c3ccccc3n3c1c1c2c2ccccc2n1C1CCC3O1,scaled lipid accumulation score,[1],1.3 (active)
Cc1sc2c(c1C)C(c1ccc(Cl)cc1)=N[C@H](CC(=O)OC(C)(C)C)c1nnc(C)n1-2,scaled lipid accumulation score,[4],≤ 0
same,scaled lipid accumulation score,[5],≤ 0
same,scaled lipid accumulation score,[6],≤ 0
same,scaled lipid accumulation score,[1],≤ 0
CC[C@@]1(O)C[C@H](O[C@H]2C[C@H](N(C)C)[C@H](O)[C@H](C)O2)c2c(cc3c(c2O)C(=O)c2c(O)ccc(O)c2C3=O)[C@H]1C(=O)OC [Pyrromycin],scaled lipid accumulation score,[1],≤ 0
C[C@@H]1O[C@@H](O[C@H]2C[C@@H](O)[C@]3(CO)C4C(CC[C@]3(O)C2)[C@@]2(O)CC[C@H](C3=CC(=O)OC3)[C@@]2(C)C[C@H]4O)[C@H](O)[C@H](O)[C@H]1O (stereo partly drawn) [Ouabain],scaled lipid accumulation score,[1],0.993 (active)
C[C@@H]1O[C@@H](O[C@H]2C[C@@H](O)[C@]3(CO)[C@H]4[C@H](O)C[C@]5(C)[C@@H](C6=CC(=O)OC6)CC[C@]5(O)[C@@H]4CC[C@]3(O)C2)[C@H](O)[C@H](O)[C@H]1O [Ouabain] [listing 1 of 2 here],scaled lipid accumulation score,[1],1.13 (active)
C[C@@H]1O[C@@H](O[C@@H]2C[C@@H](O)[C@]3(CO)[C@H]4[C@H](O)C[C@]5(C)[C@@H](C6=CC(=O)OC6)CC[C@]5(O)[C@@H]4CC[C@]3(O)C2)[C@H](O)[C@H](O)[C@H]1O [Ouabain],scaled lipid accumulation score,[1],1 (active)
C[C@@H]1O[C@@H](O[C@H]2C[C@@H](O)[C@]3(CO)[C@H]4[C@H](O)C[C@]5(C)[C@@H](C6=CC(=O)OC6)CC[C@]5(O)[C@@H]4CC[C@]3(O)C2)[C@H](O)[C@H](O)[C@H]1O [Ouabain] [listing 2 of 2 here],scaled lipid accumulation score,[7],0.734
C[C@@H]1CC[C@@]2(OC1)O[C@H]1C[C@H]3[C@@H]4CC=C5C[C@@H](O[C@@H]6O[C@H](CO)[C@@H](O[C@@H]7O[C@@H](C)[C@H](O)[C@@H](O)[C@H]7O)[C@H](O)[C@H]6O[C@@H]6O[C@@H](C)[C@H](O)[C@@H](O)[C@H]6O)CC[C@]5(C)[C@H]4CC[C@]3(C)[C@H]1[C@@H]2C [Dioscin],scaled lipid accumulation score,[3],0.577
same,scaled lipid accumulation score,[1],0.255
C[C@@H]1O[C@@H](O[C@H]2C[C@@H](O)[C@]3(CO)[C@@H]4C(CC[C@]3(O)C2)[C@@]2(O)CC[C@H](C3COC(=O)C3)[C@@]2(C)C[C@H]4O)[C@H](O)[C@H](O)[C@H]1O (stereo partly drawn) [Dihydroouabain],scaled lipid accumulation score,[1],0.964 (active)
C[C@@H]1O[C@@H](O[C@@H]2C=C3CC[C@@H]4[C@H](CC[C@]5(C)[C@@H](c6ccc(=O)oc6)CC[C@]45O)[C@@]3(C)CC2)[C@H](O)[C@H](O)[C@H]1O [Proscillaridin A],scaled lipid accumulation score,,0.768
Cc1c2ccncc2c(C)c2c1[nH]c1ccccc12 [Ellipticine],scaled lipid accumulation score,,0.623
same,scaled lipid accumulation score,[1],≤ -0.07
CCC(N)C(O)c1ccc(O)c(O)c1 (stereo not drawn) [Ethylnorepinephrine hydrochloride],scaled lipid accumulation score,[7],≤ 0
same,scaled lipid accumulation score,[1],≤ -0.027
NCC(O)c1cc(O)c(O)cc1F (stereo not drawn) [6-Fluoronorepinephrine hydrochloride],scaled lipid accumulation score,[1],≤ 0
CCCCC/C=C\C/C=C\C/C=C\C/C=C\CCCC(=O)Nc1ccc(O)cc1C,scaled lipid accumulation score,[2],0.064
CCCCCCCC/C=C\CCCCCCCC(=O)N[C@H](C)CO,scaled lipid accumulation score,[2],0.021
COc1cc(C(O)CN)ccc1O (stereo not drawn),scaled lipid accumulation score,[1],≤ -0.055
C=C(C)[C@@H]1CCC(C)=C[C@H]1c1c(O)cc(O)cc1CCCCC,scaled lipid accumulation score,[2],≤ 0
CCCCC/C=C\C/C=C\C/C=C\C/C=C\CCCC(=O)N[C@@H](C)C(=O)O [N-Arachidonoyl-L-Alanine],scaled lipid accumulation score,[2],0.035
CCn1cnc2c(Nc3cccc(Cl)c3)nc(N[C@@H]3CCCC[C@@H]3N)nc21,scaled lipid accumulation score,[4],≤ -0.016
same,scaled lipid accumulation score,[5],≤ -0.016
same,scaled lipid accumulation score,[6],0.503
same,scaled lipid accumulation score,[1],0.364 and 0.356
CN1CCC[C@@H]1Cc1c[nH]c2ccc(Nc3ncccc3[N+](=O)[O-])cc12,scaled lipid accumulation score,[1],≤ 0
CC[C@]1(O)CC[C@H]2[C@@H]3CCC4=CCCC[C@@H]4[C@H]3CC[C@@]21C [Ethylestrenol],scaled lipid accumulation score,[1],≤ 0
CCN1C[C@]2(C)CC[C@H](O)[C@]34C1[C@@H](C[C@H]23)[C@@]1(O)C[C@H](OC)[C@H]2C[C@@H]4[C@@H]1[C@H]2O [Karakoline],scaled lipid accumulation score,,≤ 0
C=C(C)[C@H]1CN[C@H](C(=O)O)[C@H]1CC(=O)O [(-)-(.alpha.)-Kainic Acid (hydrate)],scaled lipid accumulation score,[2],≤ 0
C=C(C)[C@H]1CN[C@H](C(=O)O)[C@H]1CC(=O)O [Kainic acid],scaled lipid accumulation score,[1],≤ -0.055 and 0.031 and ≤ -0.009
COc1cc2c(cc1OC)C1CC(=O)C(CC(C)C)CN1CC2 (stereo not drawn) [Tetrabenazine],scaled lipid accumulation score,[1],≤ 0 and ≤ -0.001
CC[C@H]1CN2CCc3cc(OC)c(OC)cc3[C@@H]2C[C@@H]1C[C@H]1NCCc2cc(OC)c(OC)cc21 [Emetine],scaled lipid accumulation score,[1],0.627
CC[C@H]1CN2CCc3cc(OC)c(OC)cc3C2C[C@@H]1CC1NCCc2cc(OC)c(OC)cc21.Cl.Cl (stereo partly drawn) [Emetine],scaled lipid accumulation score,library stock concentration: 3.6 mM,1.37 (active)
CC[C@H]1CN2CCc3cc(OC)c(OC)cc3[C@@H]2C[C@@H]1C[C@H]1NCCc2cc(OC)c(OC)cc21 [Emetine dihydrochloride hydrate],scaled lipid accumulation score,[1],0.835
COc1cc2c(cc1OC)C(C)NCC2 (stereo not drawn),scaled lipid accumulation score,,0.537
CC[C@H]1CN2CCc3cc(OC)c(OC)cc3[C@@H]2C[C@@H]1C[C@H]1NCCc2cc(OC)c(OC)cc21.Cl.Cl [Emetine dihydrochloride],scaled lipid accumulation score,,0.98 (active)
CC(=O)[C@H]1CC[C@H]2[C@@H]3CC[C@H]4C[C@](C)(O)CC[C@]4(C)[C@H]3CC[C@]12C [Ganaxolone],scaled lipid accumulation score,[1],0.134 and ≤ -0.001
CCCCCCC(=O)O[C@H]1CC[C@H]2[C@@H]3C[C@@H](O)C4=CC(=O)CC[C@]4(C)[C@H]3CC[C@]12C [6.beta.-Testosterone Enanthate],scaled lipid accumulation score,[2],0.05
c1ccc(/N=N/c2ccccc2)cc1 [Azobenzene],scaled lipid accumulation score,[1],≤ 0
CC1=C2[C@H]3OC(=O)[C@@H](C)[C@@H]3CC[C@@]2(C)C=CC1=O [alpha-Santonin],scaled lipid accumulation score,,≤ 0
C[C@H]1CC[C@]2(NC1)O[C@H]1C[C@H]3[C@@H]4CC[C@H]5C[C@@H](O)CC[C@]5(C)[C@H]4CC[C@]3(C)[C@H]1[C@@H]2C [Tomatidine],scaled lipid accumulation score,,0.117
C[C@]12CC[C@H]3[C@@H](CC[C@]4(O)C[C@@H](O)CC[C@]34C=O)[C@@]1(O)CC[C@@H]2C1=CC(=O)OC1 [Strophanthidin],scaled lipid accumulation score,,0.887 (active)
C[C@]12CCC3C(CC[C@]4(O)C[C@@H](O)CC[C@]34C=O)[C@@]1(O)CCC2C1=CC(=O)OC1 (stereo partly drawn) [Strophanthidin],scaled lipid accumulation score,[1],1.12 (active)
C[C@H]1O[C@@H](O[C@H]2CC[C@]3(C=O)[C@H]4CC[C@]5(C)[C@@H](C6=CC(=O)OC6)CC[C@]5(O)[C@@H]4CC[C@]3(O)C2)C[C@H](O)[C@@H]1O [Helveticoside],scaled lipid accumulation score,,0.504
CCN1C[C@]2(COC(=O)c3ccccc3N3C(=O)C[C@H](C)C3=O)CC[C@H](OC)[C@@]34[C@@H]5C[C@H]6[C@H](OC)[C@@H]5[C@](O)(C[C@@H]6OC)[C@](O)([C@@H](OC)[C@H]23)[C@@H]14 [Methyllycaconitine citrate],scaled lipid accumulation score,[1],≤ -0.006
CCC1(c2ccc(N)cc2)CCC(=O)NC1=O (racemic) [Dl-aminoglutethimide],scaled lipid accumulation score,[7],0.005
NC(CP(=O)(O)O)C(=O)O (stereo not drawn),scaled lipid accumulation score,[1],0.082
CCCCCCCCCCCCCCCCOCC(COP(=O)([O-])OCC[N+](C)(C)C)OC(C)=O (stereo not drawn) [Enantio-PAF C16],scaled lipid accumulation score,[2],0.064
